# Results taken from the supplement of paper PMC4022240.
# ± gives the standard deviation.
# T1: HaloTag-ATRX ADD domain (163-292)
# T1 chain: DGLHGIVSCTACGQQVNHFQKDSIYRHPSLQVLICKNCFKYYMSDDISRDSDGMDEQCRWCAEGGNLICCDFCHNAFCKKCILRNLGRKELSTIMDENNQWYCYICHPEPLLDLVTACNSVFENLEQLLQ
# B1: H3 1-13 A Rme2a T Kme Q T A R K S T G G (peptide)
# chain: ARTKQTARKSTGG
# B2: H3 1-13 A Rme2a Tph K Q T A R K S T G G (peptide)
# chain: ARTKQTARKSTGG
# B3: H3 1-13 A Rme2s T Kme3 Q T A R K S T G G (peptide)
# chain: ARTKQTARKSTGG
# B4: H3 1-13 A Rme T K Q T A R Kme1 S T G G (peptide)
# chain: ARTKQTARKSTGG
# B5: H3 1-13 A Rme2a T K Q T A R Kme S T G G (peptide)
# chain: ARTKQTARKSTGG
# B6: H3 1-13 A Rme Tph K Q T A R K S T G G (peptide)
# chain: ARTKQTARKSTGG
# B7: H3 1-13 A Rme2a T Kac Q T A R K S T G G (peptide)
# chain: ARTKQTARKSTGG
# B8: H3 1-13 A Rme2a T K Q Tph A R K S T G G (peptide)
# chain: ARTKQTARKSTGG
# B9: H3 1-13 A Rme2a T K Q T A R K S T G G (peptide)
# chain: ARTKQTARKSTGG
# B10: H3 1-13 A Rme2a T Kme3 Q T A R K S T G G (peptide)
# chain: ARTKQTARKSTGG
# Columns and labels:
# Assay in all cases: peptide microarray binding signal (635 nm), min-max normalized on array (fraction of array maximum); higher = stronger binding
# Details in all cases: peptide region: H3 1-13
# [1] = biological target: T1, HaloTag-ATRX ADD domain (163-292)
# Description: (§1)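 Histone 13-mer peptides were synthesized as cellulose conjugates with a C-terminal 20-atom PEG linker and printed in triplicate on nitrocellulose. The sequence given is the unmodified backbone; PTMs (Kme1/2/3, Kac, Sph/Tph, Rme/Rme2a/Rme2s, Rcit) are listed in the label and the 'peptide modifications' condition. Slides were probed at 4 °C for 1 h with biotin-labelled (HQ)5-HaloTag reader fusions (ATRX-ADD, ING2-PHD) then streptavidin-Alexa647, or with rabbit histone antibodies then anti-rabbit Alexa647. The mean 635 nm signal of the triplicate spots was scaled 0-1 between the lowest and highest values on each array.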
# [2] = biological target: HaloTag-ING2 PHD (mouse Ing2 200-280)
# Description: as §1
# [3] = biological target: anti-H3K4me3 antibody ab8580
# Description: as §1
# [4] = biological target: anti-H3K9me3 antibody ab8898
# Description: as §1
# [5] = peptide modifications: H3R2me2a H3K4me1, binder concentration: 1:2,000 dilution
# [6] = peptide modifications: H3R2me2a H3K4me1, binder concentration: 1:10,000 dilution
# [7] = peptide modifications: H3R2me2a H3T3ph, binder concentration: 1:2,000 dilution
# [8] = peptide modifications: H3R2me2a H3T3ph, binder concentration: 1:10,000 dilution
# [9] = peptide modifications: H3R2me2s H3K4me3, binder concentration: 1:2,000 dilution
# [10] = peptide modifications: H3R2me2s H3K4me3, binder concentration: 1:10,000 dilution
# [11] = peptide modifications: H3R2me1 H3K9me1, binder concentration: 1:2,000 dilution
# [12] = peptide modifications: H3R2me1 H3K9me1, binder concentration: 1:10,000 dilution
# [13] = peptide modifications: H3R2me2a H3K9me1, binder concentration: 1:2,000 dilution
# [14] = peptide modifications: H3R2me2a H3K9me1, binder concentration: 1:10,000 dilution
# [15] = peptide modifications: H3R2me1 H3T3ph, binder concentration: 1:2,000 dilution
# [16] = peptide modifications: H3R2me1 H3T3ph, binder concentration: 1:10,000 dilution
# [17] = peptide modifications: H3R2me2a H3K4ac, binder concentration: 1:2,000 dilution
# [18] = peptide modifications: H3R2me2a H3K4ac, binder concentration: 1:10,000 dilution
# [19] = peptide modifications: H3R2me2a H3T6ph, binder concentration: 1:2,000 dilution
# [20] = peptide modifications: H3R2me2a H3T6ph, binder concentration: 1:10,000 dilution
# [21] = peptide modifications: H3R2me2a, binder concentration: 1:2,000 dilution
# [22] = peptide modifications: H3R2me2a, binder concentration: 1:10,000 dilution
# [23] = peptide modifications: H3R2me2a H3K4me3, binder concentration: 1:2,000 dilution
# [24] = peptide modifications: H3R2me2a H3K4me3, binder concentration: 1:10,000 dilution
binder,measurement,setting,value
B1,peptide microarray binding signal,"[1]; peptide modifications: H3R2me2a H3K4me1, binder concentration: 50 nM",0.0111 ± 0.00026
same,peptide microarray binding signal,"[1]; peptide modifications: H3R2me2a H3K4me1, binder concentration: 500 nM",0.0211 ± 0.001
same,peptide microarray binding signal,"[2]; peptide modifications: H3R2me2a H3K4me1, binder concentration: 10 nM",0.00585 ± 0.00028
same,peptide microarray binding signal,"[2]; peptide modifications: H3R2me2a H3K4me1, binder concentration: 100 nM",0.0274 ± 0.013
same,peptide microarray binding signal,[3]; [5],0.0329 ± 0.01
same,peptide microarray binding signal,[3]; [6],0.0417 ± 0.011
same,peptide microarray binding signal,[4]; [5],0.00468 ± 0.00097
same,peptide microarray binding signal,[4]; [6],0.00352 ± 0.00019
B2,peptide microarray binding signal,"[1]; peptide modifications: H3R2me2a H3T3ph, binder concentration: 50 nM",0.00567 ± 0.00034
same,peptide microarray binding signal,"[1]; peptide modifications: H3R2me2a H3T3ph, binder concentration: 500 nM",0.0135 ± 0.00068
same,peptide microarray binding signal,"[2]; peptide modifications: H3R2me2a H3T3ph, binder concentration: 10 nM",0.00501 ± 0.00013
same,peptide microarray binding signal,"[2]; peptide modifications: H3R2me2a H3T3ph, binder concentration: 100 nM",0.00737 ± 0.00044
same,peptide microarray binding signal,[3]; [7],0.00262 ± 0.00056
same,peptide microarray binding signal,[3]; [8],0.00434 ± 0.00077
same,peptide microarray binding signal,[4]; [7],0.000755 ± 0.00011
same,peptide microarray binding signal,[4]; [8],0.000577 ± 6.2e-06
B3,peptide microarray binding signal,"[1]; peptide modifications: H3R2me2s H3K4me3, binder concentration: 50 nM",0.00893 ± 9.3e-05
same,peptide microarray binding signal,"[1]; peptide modifications: H3R2me2s H3K4me3, binder concentration: 500 nM",0.0273 ± 0.0066
same,peptide microarray binding signal,"[2]; peptide modifications: H3R2me2s H3K4me3, binder concentration: 10 nM",0.0555 ± 0.0092
same,peptide microarray binding signal,"[2]; peptide modifications: H3R2me2s H3K4me3, binder concentration: 100 nM",0.0641 ± 0.027
same,peptide microarray binding signal,[3]; [9],0.674 ± 0.053
same,peptide microarray binding signal,[3]; [10],0.326 ± 0.034
same,peptide microarray binding signal,[4]; [9],0.228 ± 0.057
same,peptide microarray binding signal,[4]; [10],0.113 ± 0.034
B4,peptide microarray binding signal,"[1]; peptide modifications: H3R2me1 H3K9me1, binder concentration: 50 nM",0.0572 ± 0.0022
same,peptide microarray binding signal,"[1]; peptide modifications: H3R2me1 H3K9me1, binder concentration: 500 nM",0.108 ± 0.011
same,peptide microarray binding signal,"[2]; peptide modifications: H3R2me1 H3K9me1, binder concentration: 10 nM",0.0402 ± 0.0095
same,peptide microarray binding signal,"[2]; peptide modifications: H3R2me1 H3K9me1, binder concentration: 100 nM",0.0772 ± 0.0086
same,peptide microarray binding signal,[3]; [11],0.00991 ± 0.0016
same,peptide microarray binding signal,[3]; [12],0.008959 ± 8.7e-05
same,peptide microarray binding signal,[4]; [11],0.00462 ± 0.00079
same,peptide microarray binding signal,[4]; [12],0.0045 ± 0.00015
B5,peptide microarray binding signal,"[1]; peptide modifications: H3R2me2a H3K9me1, binder concentration: 50 nM",0.0646 ± 0.0083
same,peptide microarray binding signal,"[1]; peptide modifications: H3R2me2a H3K9me1, binder concentration: 500 nM",0.138 ± 0.008
same,peptide microarray binding signal,"[2]; peptide modifications: H3R2me2a H3K9me1, binder concentration: 10 nM",0.0387 ± 0.0036
same,peptide microarray binding signal,"[2]; peptide modifications: H3R2me2a H3K9me1, binder concentration: 100 nM",0.0709 ± 0.014
same,peptide microarray binding signal,[3]; [13],0.0175 ± 0.0013
same,peptide microarray binding signal,[3]; [14],0.0118 ± 0.0015
same,peptide microarray binding signal,[4]; [13],0.00838 ± 0.0011
same,peptide microarray binding signal,[4]; [14],0.00675 ± 0.00044
B6,peptide microarray binding signal,"[1]; peptide modifications: H3R2me1 H3T3ph, binder concentration: 50 nM",0.00649 ± 0.00021
same,peptide microarray binding signal,"[1]; peptide modifications: H3R2me1 H3T3ph, binder concentration: 500 nM",0.0224 ± 0.0029
same,peptide microarray binding signal,"[2]; peptide modifications: H3R2me1 H3T3ph, binder concentration: 10 nM",0.00382 ± 7e-05
same,peptide microarray binding signal,"[2]; peptide modifications: H3R2me1 H3T3ph, binder concentration: 100 nM",0.0254 ± 0.0015
same,peptide microarray binding signal,[3]; [15],0.00321 ± 0.0015
same,peptide microarray binding signal,[3]; [16],0.00183 ± 0.00011
same,peptide microarray binding signal,[4]; [15],0.00154 ± 0.00026
same,peptide microarray binding signal,[4]; [16],0.000692 ± 1.5e-05
B7,peptide microarray binding signal,"[1]; peptide modifications: H3R2me2a H3K4ac, binder concentration: 50 nM",0.0125 ± 0.00079
same,peptide microarray binding signal,"[1]; peptide modifications: H3R2me2a H3K4ac, binder concentration: 500 nM",0.0335 ± 0.0053
same,peptide microarray binding signal,"[2]; peptide modifications: H3R2me2a H3K4ac, binder concentration: 10 nM",0.0118 ± 0.0039
same,peptide microarray binding signal,"[2]; peptide modifications: H3R2me2a H3K4ac, binder concentration: 100 nM",0.0337 ± 0.0021
same,peptide microarray binding signal,[3]; [17],0.00455 ± 0.00093
same,peptide microarray binding signal,[3]; [18],0.00639 ± 0.00058
same,peptide microarray binding signal,[4]; [17],0.0124 ± 0.0014
same,peptide microarray binding signal,[4]; [18],0.0053 ± 0.00063
B8,peptide microarray binding signal,"[1]; peptide modifications: H3R2me2a H3T6ph, binder concentration: 50 nM",0.00602 ± 7.4e-05
same,peptide microarray binding signal,"[1]; peptide modifications: H3R2me2a H3T6ph, binder concentration: 500 nM",0.015 ± 0.0011
same,peptide microarray binding signal,"[2]; peptide modifications: H3R2me2a H3T6ph, binder concentration: 10 nM",0.00549 ± 0.00043
same,peptide microarray binding signal,"[2]; peptide modifications: H3R2me2a H3T6ph, binder concentration: 100 nM",0.00964 ± 0.0013
same,peptide microarray binding signal,[3]; [19],0.00198 ± 0.00026
same,peptide microarray binding signal,[3]; [20],0.0032 ± 0.00025
same,peptide microarray binding signal,[4]; [19],0.00112 ± 3.5e-05
same,peptide microarray binding signal,[4]; [20],0.000923 ± 1.9e-05
B9,peptide microarray binding signal,"[1]; peptide modifications: H3R2me2a, binder concentration: 50 nM",0.0208 ± 0.00057
same,peptide microarray binding signal,"[1]; peptide modifications: H3R2me2a, binder concentration: 500 nM",0.0355 ± 0.025
same,peptide microarray binding signal,"[2]; peptide modifications: H3R2me2a, binder concentration: 10 nM",0.00889 ± 0.00042
same,peptide microarray binding signal,"[2]; peptide modifications: H3R2me2a, binder concentration: 100 nM",0.0186 ± 0.0037
same,peptide microarray binding signal,[3]; [21],0.0031 ± 0.00032
same,peptide microarray binding signal,[3]; [22],0.0016 ± 7.1e-05
same,peptide microarray binding signal,[4]; [21],0.00127 ± 7.4e-05
same,peptide microarray binding signal,[4]; [22],0.000634
B10,peptide microarray binding signal,"[1]; peptide modifications: H3R2me2a H3K4me3, binder concentration: 50 nM",0.00912 ± 0.00034
same,peptide microarray binding signal,"[1]; peptide modifications: H3R2me2a H3K4me3, binder concentration: 500 nM",0.0301 ± 0.00069
same,peptide microarray binding signal,"[2]; peptide modifications: H3R2me2a H3K4me3, binder concentration: 10 nM",0.0149 ± 0.0016
same,peptide microarray binding signal,"[2]; peptide modifications: H3R2me2a H3K4me3, binder concentration: 100 nM",0.013 ± 0.0056
same,peptide microarray binding signal,[3]; [23],0.989 ± 0.041
same,peptide microarray binding signal,[3]; [24],0.193 ± 0.0034
same,peptide microarray binding signal,[4]; [23],0.249 ± 0.031
same,peptide microarray binding signal,[4]; [24],0.0997 ± 0.026
